Source: PubChem
Rows were chosen to be rich in hits. Some 3.9% of all compounds tested hit in one or more screens of this group.
FH mod: Identification of activators of human fumarate hydratase by quantitative high-throughput screening; Potency, µM (top dose mostly 79.9 µM), for inactives: at the highest dose activity change, negative = inhibition, most hits filed as inhibitors; FH coupled MDH/diaphorase resazurin fluorescence, 15 min; AID 1347055, 2019; hit rate 0.22% among 54,000; Fumarate hydratase, mitochondrial (Homo sapiens), P07954; note: potency is the fitted concentration of half-maximal effect; % is set by controls: 0 for no effect and ±100 for the full control effect; the screen sought activators but most active calls are inhibition curves; nearly all actives have a fitted effect of over 45% in size
Target sequence (P07954 whole entry, looked up): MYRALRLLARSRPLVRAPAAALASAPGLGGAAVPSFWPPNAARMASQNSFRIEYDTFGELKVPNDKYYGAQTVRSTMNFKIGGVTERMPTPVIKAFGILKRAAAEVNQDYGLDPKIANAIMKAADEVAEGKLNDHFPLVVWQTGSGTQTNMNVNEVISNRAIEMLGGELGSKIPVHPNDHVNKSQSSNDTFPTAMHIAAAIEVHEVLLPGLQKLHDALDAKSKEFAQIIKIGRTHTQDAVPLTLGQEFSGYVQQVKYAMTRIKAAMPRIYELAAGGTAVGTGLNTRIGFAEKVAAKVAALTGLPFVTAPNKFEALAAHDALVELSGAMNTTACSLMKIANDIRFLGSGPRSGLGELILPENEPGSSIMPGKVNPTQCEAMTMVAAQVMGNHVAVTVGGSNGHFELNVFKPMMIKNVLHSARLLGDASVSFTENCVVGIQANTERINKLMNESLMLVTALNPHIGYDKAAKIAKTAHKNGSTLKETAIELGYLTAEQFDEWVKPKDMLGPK
SKOV3 invasion: blocks SKOV3ip1 adhesion and invasion in omental model; SKOV3ip1-GFP adhesion/invasion on 3D omental model, fluorescence; Potency, µM (highest dose often 45.8 µM), for the others: at the top dose activity change, negative = inhibition, most hits filed as inhibitors; hit rate 0.1% among 46,000;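 note: potency is the fitted concentration of half-maximal effect; plate controls were DMSO wells for no effect and tomatine positive control wells for full effect; nearly all actives have a fitted effect of over 65% in size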
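Primary human omental fibroblast/mesothelial 3D culture pre-formed 48 h. SKOV3ip1-GFP cells added with compounds (0.36-46 umol/L), incubated 2 h RT/16 h 37 C, fixed; GFP cells quantified at 488/509 nm.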
NTMT1 inhibitor: NTMT1 methyltransferase inhibition. Q9BV86. NTMT1 MTase-Glo SAH luminescence, purified enzyme. Potency, µM (titrated, usually from 114 µM), inactives show at the highest dose activity change, negative = inhibition, actives largely listed as inhibitors. hit rate 2.5% among 59,000;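 note: potency is the fitted concentration of half-maximal effect; plate controls were DMSO vehicle for no effect and no enzyme for full effect; nearly all actives have a fitted effect of over 65% in size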
GPR32 ag: agonists of human resolvin D1 receptor DRV1 (GPR32). O75388. CHO-K1 GPR32 beta-arrestin PathHunter luminescence, 90 min; zero percent set by DMSO-only wells. activation, % at 76.9 µM. hit rate 2.5% among 48,000;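 active = activation of at least 60% and not above a set upper limit, about 1 call in 100 departs from these limits; inconclusive = activation of 40% to 60%, or above that upper limit; inactive = activation under 40%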; note: 0% is about no effect
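Readings come from a cell-based beta-arrestin complementation format: CHO-K1 GPR32 stable cells (2,500/well) treated 90 min with compounds, then beta-Gal substrate added for 1 h before chemiluminescence imaging.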
The depositor's hits bear a star; i = inactive; u = inconclusive; x = no result shown; ! = not active in a repeat; [ ] = dose if it differs, or a comment. Unless noted, calls come from the whole dose curve; as a rule, active = well fitted curve in the direction sought with a large enough effect; inconclusive = small, poorly fitted or top-dose-only effect, or another doubt; inactive = no such curve, though single readings can be large; an effect the other way counts as inactive or inconclusive.

SMILES	FH mod	SKOV3 invasion	NTMT1 inhibitor	GPR32 ag
CC(C)(C)c1ccc(NC(=O)C2CCCN(c3cnccn3)C2)cc1 (configuration not stated)	-25%	-8%	89µM*	1
O=C1c2ccccc2C(=O)C1(c1ccccc1)N1CCN(c2cccc(C(F)(F)F)c2)CC1	-19%	-20%	7%	-22
O=C(O[C@H]1[C@@H]2C[C@@H]3OC[C@](O)([C@@H]1Cl)[C@H]2C(O[C@@H]1O[C@H](CO)[C@@H](O)[C@H](O)[C@H]1O)O3)c1ccc(O)c(O)c1 (some centres not stated)	3%[53.3 µM]	x	-14%[29.8 µM]	x
O=C(O)COc1ccccc1C1Nc2ccccc2-c2nnc(SCc3ccc(Cl)cc3)nc2O1 (configuration not stated)	-17%	-10%	-3%	108*
Cc1cccc(CNc2ccnc(-c3cccc4ccccc34)n2)c1	x	x	6%	x
C[C@@H]1CN(Cc2ccc(F)cc2)[C@@H](C)CN1C(=O)c1cc2c(C(=O)C(=O)N(C)C)cn(C)c2cc1Cl	u	5%	u	x
Cc1ccc(-n2ncc3c(Nc4cccc(Cl)c4)ncnc32)c(C)c1	u	10µM*	-3%	-8
COc1ccccc1NC(=O)COc1ccc(-c2nn(C)c(=O)c3ccccc23)cc1	-14%	i	0%	95*
COc1cc2ncnc(Oc3cccc(NC(=O)Nc4cc(C(C)(C)C(F)(F)F)on4)c3)c2cc1OC	u	x	-3%[57.5 µM]	x
COc1ccc(NC(=O)c2c(NC(=O)c3ccncc3)sc3c2CCC(C(C)(C)C)C3)cc1 (configuration not stated)	-14%	-7%	18%	66*
FC(F)(F)c1ccc(-c2ccc(CNc3nc(-c4ccccc4C(F)(F)F)nc4ccccc34)cc2)cn1	x	x	-15%	x
Cc1cc2oc(=O)c(CC(=O)O)c(C)c2c2occ(-c3ccc(F)cc3)c12	-15%	4%	40µM*	-3
CCOc1ccc(S(=O)(=O)N2CCN(Cc3nc4ccc(C)cc4o3)CC2)cc1	-16%	i	4%	-7
Oc1cccc(-c2c3nc(c(-c4cccc(O)c4)c4ccc([nH]4)c(-c4cccc(O)c4)c4nc(c(-c5cccc(O)c5)c5ccc2[nH]5)CC4)C=C3)c1	-22%[53.3 µM]	x	22µM*	-15
O=C(O)c1ccccc1C(=O)Nc1ccc(-c2ccccc2)cc1	-3%	10%	8.6µM*!	x
CC(=O)c1ccc(NS(=O)(=O)c2cccc(S(=O)(=O)c3ccc(Cl)cc3)c2)cc1	-13%	4%	u	61*
O=C(O)c1ccc(-c2c[nH]c3ncc(-c4ccccc4)cc23)cc1C1CCCC1	32µM*!	-10%	25µM*	x
O=c1cc2nc(-c3cccs3)nc(SCCOc3ccc(Cl)cc3)n2[nH]1	-18%	8%	u	-1
Cc1cccc(CN2CCN(C(c3ccccc3)c3ccc(Cl)cc3)CC2)c1 (configuration not stated)	1%[53.3 µM]	-11%	32µM*!	3
CCN(CC)CCOc1ccccc1C(=O)CCc1ccccc1	5%[53.3 µM]	x	24%[57.5 µM]	107*
Cc1ccc(Cl)cc1-n1ncc2c(Nc3cccc(C)c3C)ncnc21	u	14%	5.6µM*	23
CC(C)c1ccccc1Cc1cc(C(=O)Nc2ccc(S(=O)(=O)c3ccccc3C(C)(C)C)cc2)c(O)c(O)c1O	2%[53.3 µM]	-24%	71µM*!	x
O=c1cc(-c2ccccc2)oc2c(O)c(O)ccc12	16µM*	x	x	x
CCc1cccc(C)c1NC(=O)CSc1nnc(N)s1	9%	16%	-5%	94*
COC(=O)c1c(NC(=O)CCCOc2ccc(C)cc2)sc2c1C(C(=O)OC)CC2 (configuration not stated)	-20%	-4%	18µM*	-14
SMILES	FH mod	SKOV3 invasion	NTMT1 inhibitor	GPR32 ag
O=C(NCCCc1nc2ccccc2n1Cc1ccc(Cl)cc1Cl)c1ccco1	x	i	x	97*
C[C@H]1O[C@@H](O[C@H]2CC[C@@]3(C)[C@H](CC[C@@H]4[C@@H]3C[C@@H](O)[C@]3(C)[C@@H](C5=CC(=O)OC5)CC[C@]43O)C2)C[C@H](O)[C@@H]1O[C@H]1C[C@H](O)[C@H](O[C@H]2C[C@H](O)[C@H](O[C@@H]3O[C@H](CO)[C@@H](O)[C@H](O)[C@H]3O)[C@@H](C)O2)[C@@H](C)O1	-1%[53.3 µM]	x	38%[57.5 µM]	76*
CC(=O)OCC(=O)O[C@@H]1[C@H]2[C@@H](OC(=O)c3ccccc3)[C@@H](C)C[C@]2(O)[C@H](OC(C)=O)C2(C)[C@H]3CC(C)(C)C(=O)[C@@H]3CC1(OC(C)=O)[C@@H]2OC(C)=O (some centres not stated)	19%[20.6 µM]	x	21%[12.6 µM]	x
C#C[C@]1(OC(C)=O)CC[C@H]2[C@@H]3CCC4=C/C(=N/O)CC[C@@H]4[C@H]3CC[C@@]21CC	-27%[53.3 µM]	x	16%[57.5 µM]	31
O=C(CSc1nnc(-c2cccc(S(=O)(=O)N3CCCC3)c2)n1-c1ccccc1)Nc1ccc(F)cc1	x	x	0%	x
CC(=O)Nc1sc2c(c1-c1ccc3nc[nH]c3c1)CCNC2	x	x	50µM*	x
CC1=C(c2ccc(C)c(C)c2)S(=O)(=O)N=C1N1CCC(C(=O)NCc2ccc(N(C)C)cc2)CC1	-2%	-6%	0%	4
COc1cccc(CNC(=O)Cn2c(=O)oc3cc(S(=O)(=O)N4CCC(C)CC4)ccc32)c1	-25%	i	-8%	12
COC(=O)C1=CO[C@@H](O[C@@H]2O[C@H](CO)[C@@H](O)[C@H](O)[C@H]2O)[C@H]2[C@@H]1[C@H](O)C[C@]2(C)O	-3%[53.3 µM]	x	6%[29.8 µM]	x
Cc1ccc(NS(=O)(=O)c2cc3c(cc2N2CCCC2)NC(=O)CC3)cc1C	x	x	-3%	x
CC(=O)N[C@@H](Cc1c[nH]c2ccccc12)C(=O)N[C@@H](CCC(=O)O)C(=O)N[C@@H](Cc1cnc[nH]1)C(=O)N[C@@H](CC(=O)O)C(=O)Nc1ccc2c(C(F)(F)F)cc(=O)oc2c1	7%[53.3 µM]	x	0%[29.8 µM]	x
COc1ccc(C)cc1NC(=O)NCc1cccn1Cc1ccccc1	-11%	-15%	89µM*	-16
Cc1ccc(-n2ccnc(NCCc3ccc(S(N)(=O)=O)cc3)c2=O)cc1C	8%	-1%	-6%	95*
O=c1[nH]c(CN2CCOCC2)nc2sc3c(c12)CCCC3	x	x	-3%	x
C=C[C@](C)(O)CC[C@H]1C(C)=CC(=O)[C@H]2C(C)(C)CCC[C@]12C	-1%	x	14%[57.5 µM]	x
COC(=O)c1c(NC(=O)CCCOc2cccc(C)c2)sc2c1C(C(=O)OC)CC2 (configuration not stated)	-14%	i	14µM*	-23
O=C(NCCc1nc2ccccc2n1Cc1ccc(Cl)cc1)c1ccccc1	-4%	-1%	12%	81*
O=C1Nc2cc(Cl)ccc2Oc2ccccc21	-1%[53.3 µM]	x	23%[57.5 µM]	3
COc1cccc(NS(=O)(=O)c2ccc3[nH]c4c(c3c2)CCCCCC4)c1	u	-22%	-3%	3
Cc1ccc(S(=O)(=O)Nc2cnccc2C(=O)Nc2ccc(S(=O)(=O)Nc3nccs3)cc2)cc1	x	x	4%	x
COCCN1CCN(Cc2ccc(-c3n[nH]c4c3C(=O)c3c(NC(=O)NN5CCOCC5)cccc3-4)cc2)CC1	4%	x	u	x
O=C(Cn1c(=O)oc2cc(S(=O)(=O)NCc3ccccc3)ccc21)NCc1ccc(F)cc1	-2%	0%	-1%	111*
